Assay results taken from PubChem BioAssay (NCATS).
Results filed as inconclusive are left out. Activity calls are given as the source filed them. Unless noted, calls come from the whole dose curve; as a rule, active = well fitted curve in the direction sought with a large enough effect; inconclusive = small, poorly fitted or top-dose-only effect, or another doubt; inactive = no such curve, though single readings can be large; an effect the other way counts as inactive or inconclusive.

How the values were obtained:
[1] = NS1 protein of Zika virus - qHTS assay to identify small molecule inhibitors in human HEK 293 cells (AID 1347053); note: series mostly up to about 46 µM; nearly all actives have a fitted effect of over 55% in size
Summary of the method: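 Compound-treated (1 h pre-infection) HEK 293 cells infected with ZIKV MR766, MOI = 0.5; after 24 h at 37 C, NS1 read by TR-FRET; data normalized to uninfected and infected controls.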

[2] = biological target: T1, Tyrosine-protein phosphatase non-receptor type substrate 1 (Homo sapiens) + Leukocyte surface antigen CD47 (Homo sapiens) (UniProt P78324+Q08722); test: CD47-SIRPalpha protein protein interaction - LANCE assay qHTS validation (AID 1347057; active = well fitted curve in the direction sought with a large enough effect in the signal ratio, with a control signal flat, not every such curve was filed as active; the % refers to the signal ratio; note: series mostly up to about 38 µM)
T1 sequence (P78324 whole entry, looked up, the tested form may be a part): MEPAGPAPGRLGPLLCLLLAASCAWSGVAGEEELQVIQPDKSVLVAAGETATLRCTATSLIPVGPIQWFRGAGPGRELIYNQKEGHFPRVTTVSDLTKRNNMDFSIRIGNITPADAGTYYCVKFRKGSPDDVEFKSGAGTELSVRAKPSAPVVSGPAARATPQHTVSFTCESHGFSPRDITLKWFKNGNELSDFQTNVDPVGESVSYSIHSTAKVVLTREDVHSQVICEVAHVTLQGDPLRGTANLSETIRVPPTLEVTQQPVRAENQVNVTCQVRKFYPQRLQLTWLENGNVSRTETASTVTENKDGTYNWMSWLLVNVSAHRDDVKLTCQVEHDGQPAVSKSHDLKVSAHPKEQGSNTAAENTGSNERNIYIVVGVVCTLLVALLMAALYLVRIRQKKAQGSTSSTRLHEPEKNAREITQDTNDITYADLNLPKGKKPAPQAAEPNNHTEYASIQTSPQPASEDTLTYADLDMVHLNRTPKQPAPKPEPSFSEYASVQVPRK
T1 sequence (Q08722 whole entry, looked up, the tested form may be a part): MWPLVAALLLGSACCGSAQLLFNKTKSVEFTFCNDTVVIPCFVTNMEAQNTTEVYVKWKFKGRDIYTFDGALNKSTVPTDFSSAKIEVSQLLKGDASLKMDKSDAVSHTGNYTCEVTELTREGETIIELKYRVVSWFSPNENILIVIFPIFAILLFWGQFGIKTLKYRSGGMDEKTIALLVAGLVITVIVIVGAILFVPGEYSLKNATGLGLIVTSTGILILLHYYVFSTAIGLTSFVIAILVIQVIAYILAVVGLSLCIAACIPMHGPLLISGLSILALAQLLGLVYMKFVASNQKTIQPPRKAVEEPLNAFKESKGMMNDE
Summary of the method: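 Inhibition of soluble CD47/SIRPalpha ectodomain association by titrated compounds, measured as 665/615 nm time-resolved FRET ratio after sequential 30 min room-temperature incubations.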

[3] = biological target: T1, Tyrosine-protein phosphatase non-receptor type substrate 1 (Homo sapiens) + Leukocyte surface antigen CD47 (Homo sapiens); test: CD47-SIRPalpha protein protein interaction - HTRF assay qHTS validation (AID 1347058; active = well fitted curve in the direction sought with a large enough effect in the signal ratio, not every such curve was filed as active; the % refers to the signal ratio; note: series mostly up to about 38 µM)
Summary of the method: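 Soluble extracellular domains (6His-CD47, Avi-tag-biotinylated SIRPalpha) in PBS pH 7.4 with 0.05% IGEPAL CA-630. Compounds were preincubated 30 min at RT with CD47 and anti-His-Eu, then SIRPalpha and SAV-XL665 were added. TR-FRET 665/615 ratio.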

[4] = biological target: T1, Tyrosine-protein phosphatase non-receptor type substrate 1 (Homo sapiens) + Leukocyte surface antigen CD47 (Homo sapiens); test: CD47-SIRPalpha protein protein interaction - Alpha assay qHTS validation (AID 1347059);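 note: bead proximity luminescence from CD47 binding SIRPalpha after compound preincubation with SIRPalpha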
Summary of the method: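 In PBS (pH 7.4) with 0.05% IGEPAL CA-630, compound is preincubated with biotin-Avi-SIRPalpha ectodomain before His-CD47 ectodomain and affinity beads are added. Light-protected room-temperature incubations; AlphaScreen readout.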

[5] = biological target: N-terminal Xaa-Pro-Lys N-methyltransferase 1 (Homo sapiens) (UniProt Q9BV86); test: qHTS Assay for Inhibitors of N-terminal methyltransferase 1 (NTMT1): LOPAC validation of the NTMT1 SAHH-coupled ThioGlo3 Assay (AID 1347143);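 note: SAH from peptide methylation measured as thiol fluorescence via SAHH coupling and ThioGlo3; nearly all actives have a fitted effect of over 70% in size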; note: potency is the fitted concentration of half-maximal effect
Chain of N-terminal Xaa-Pro-Lys N-methyltransferase 1 (Homo sapiens) (Q9BV86 whole entry, looked up): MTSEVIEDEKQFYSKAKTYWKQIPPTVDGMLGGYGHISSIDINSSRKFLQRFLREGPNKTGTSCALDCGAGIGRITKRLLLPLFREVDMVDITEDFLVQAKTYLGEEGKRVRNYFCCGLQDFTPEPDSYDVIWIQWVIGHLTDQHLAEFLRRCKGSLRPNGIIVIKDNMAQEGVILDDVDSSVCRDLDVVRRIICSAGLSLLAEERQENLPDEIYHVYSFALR
Summary of the method: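 In this qHTS pilot against the LOPAC set, 125nM NTMT1 met compounds tested at multiple concentrations, and fluorescence was normalized to background.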

[6] = test system: Zika virus NS2B-NS3 protease (unlinked); test: Optimization of GU AMC qHTS for Zika virus inhibitors: Unlinked NS2B-NS3 protease assay (AID 1347151); note: nearly all actives have a fitted effect of over 80% in size; note: potency is the fitted concentration of half-maximal effect
Summary of the method: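 Noncovalent NS2B hydrophilic domain–NS3 protease complex (25 nM final) in 10 mM Tris-HCl pH 8.0, 0.01% Tween 20; AMC substrate, room temperature 15 min (~20% conversion); fluorescence change normalized, 4-parameter Hill fit.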

[7] = biological target: Parathyroid hormone/parathyroid hormone-related peptide receptor (Homo sapiens) (UniProt Q03431); test: qHTS for PTHR1 Agonists: Optimization Screen against the NCGC LOPAC library (AID 1347079);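 note: GloSensor cAMP luminescence in HEK-293 GP2 cells expressing human PTHR1 with IBMX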; note: potency is the fitted concentration of half-maximal effect
Chain of Parathyroid hormone/parathyroid hormone-related peptide receptor (Homo sapiens) (Q03431 whole entry, looked up): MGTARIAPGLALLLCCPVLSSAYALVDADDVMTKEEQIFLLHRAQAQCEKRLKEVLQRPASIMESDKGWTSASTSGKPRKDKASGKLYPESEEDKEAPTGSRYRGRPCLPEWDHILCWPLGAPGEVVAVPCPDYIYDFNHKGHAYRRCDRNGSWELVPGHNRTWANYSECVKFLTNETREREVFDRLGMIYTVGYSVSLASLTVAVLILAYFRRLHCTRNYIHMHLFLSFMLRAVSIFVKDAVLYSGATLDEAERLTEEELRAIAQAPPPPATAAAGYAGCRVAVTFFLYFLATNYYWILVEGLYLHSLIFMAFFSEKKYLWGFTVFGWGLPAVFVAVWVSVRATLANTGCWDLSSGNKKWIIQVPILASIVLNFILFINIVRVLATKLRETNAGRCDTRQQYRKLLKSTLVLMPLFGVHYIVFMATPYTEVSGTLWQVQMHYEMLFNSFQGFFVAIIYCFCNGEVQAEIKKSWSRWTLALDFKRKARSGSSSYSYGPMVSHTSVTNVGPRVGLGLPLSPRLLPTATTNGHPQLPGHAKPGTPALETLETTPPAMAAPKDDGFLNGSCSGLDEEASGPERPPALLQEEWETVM
Summary of the method: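 Signal increase flags agonism. GP2 cells, derived from HEK-293, express human PTHR1 and a GloSensor cAMP construct.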

[8] = test system: Zika virus NS2B-NS3 protease (linked construct); test: Confirmatory screen NINDS AMC qHTS for Zika virus inhibitors (AID 1347152);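 note: AMC fluorescence gain from cleaved Bz-Nle-KRR-AMC substrate over 15 min; top concentration of the series differs between compounds; nearly all actives have a fitted effect of over 70% in size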
Summary of the method: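 Linked NS2B-NS3 protease, 1 nM, in 10 mM Tris-HCl pH 8.0, 0.01% Tween 20; compounds preincubated 15 min at room temperature. Nle-KRR-AMC 10 microM (Km 18.3 µM); 15-min fluorescence change (340/450 nm) fitted to 4-parameter Hill.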

[9] = test system: Zika virus NS2B-NS3 protease (unlinked complex); test: Confirmatory screen GU AMC qHTS for Zika virus inhibitors (AID 1347153); note: nearly all actives have a fitted effect of over 70% in size
Summary of the method: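 Unlinked enzyme 25 nM, Tris pH 8.0/0.01% Tween 20; cpd 15 min RT, dark; + AMC substrate 10 µM (Km 18.3 µM); 340/450 nm read at t0 and 15 min; % inhibition → 4-param fit.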

Furin (Homo sapiens) = Furin (Homo sapiens) (UniProt P09958); test: Furin counterscreen qHTS for Zika virus inhibitors (AID 1347149); note: nearly all actives have a fitted effect of over 70% in size; note: potency is the fitted concentration of half-maximal effect
Chain of Furin (Homo sapiens) (P09958 whole entry, looked up): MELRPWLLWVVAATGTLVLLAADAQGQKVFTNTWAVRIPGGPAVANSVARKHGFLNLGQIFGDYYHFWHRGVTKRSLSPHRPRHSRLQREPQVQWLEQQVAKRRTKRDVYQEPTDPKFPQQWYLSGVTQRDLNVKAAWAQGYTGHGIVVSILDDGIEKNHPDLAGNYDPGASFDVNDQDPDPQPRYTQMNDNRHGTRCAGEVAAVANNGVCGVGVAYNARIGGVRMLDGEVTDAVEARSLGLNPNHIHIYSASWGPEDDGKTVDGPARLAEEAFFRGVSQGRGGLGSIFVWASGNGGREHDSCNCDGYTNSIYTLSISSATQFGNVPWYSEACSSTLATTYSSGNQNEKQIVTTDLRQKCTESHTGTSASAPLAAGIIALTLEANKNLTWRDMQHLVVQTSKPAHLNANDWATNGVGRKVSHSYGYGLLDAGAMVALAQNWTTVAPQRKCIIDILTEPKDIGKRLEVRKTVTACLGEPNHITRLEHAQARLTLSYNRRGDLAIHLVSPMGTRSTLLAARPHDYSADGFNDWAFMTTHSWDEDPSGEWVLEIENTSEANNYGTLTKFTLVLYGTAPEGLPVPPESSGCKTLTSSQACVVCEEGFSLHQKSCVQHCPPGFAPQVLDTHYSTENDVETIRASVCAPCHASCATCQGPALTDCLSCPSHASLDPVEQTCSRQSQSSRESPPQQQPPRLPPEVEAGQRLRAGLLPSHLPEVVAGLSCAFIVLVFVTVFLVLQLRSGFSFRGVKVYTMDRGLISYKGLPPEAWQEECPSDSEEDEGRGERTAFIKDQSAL
Summary of the method: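 Counterscreen measures cleavage of 2 microM BOC-RVRR-AMC, below its ~15 microM Km, by 5 nM full-length human furin at pH 7.0 after a 15-min compound preincubation. Inhibition derives from the 15-min fluorescence increase at 37C.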

Measured: Potency

N[C@@H](Cc1c[nH]c2ccccc12)C(=O)O
inactive: [1] | [2] | [3] | [4] | [5] | [6]

O=C(c1ccc2c(c1)OCCO2)N1CCCCC1
inactive: [1] | [2] | [3] | [4] | [5] | [6]

CCCCCCCCCCC/C=C\C(C)(C)/C=C\CCCC(=O)O
active: [6] 6.7 µM
inactive: [1] | [2] | [3] | [7] | [5]

Cc1cccc(C2CN(C)CCc3c2cc(O)c(O)c3Cl)c1 (stereo unspecified)
active: [5] 56.2 µM
inactive: [1] | [2] | [3] | [7] | [6]

Nn1nnc2ccccc21
inactive: [1] | [2] | [3] | [7] | [5] | [6]

NC(=O)CC[C@H](N)C(=O)O
inactive: [1] | [2] | [3] | [7] | [6]

CCCn1c(=O)c(C)cn2nc(N)nc12
active: [5] 39.8 µM | [6] 29.9 µM
inactive: [1] | [2] | [3] | [7]

Nc1nc2c(nc(Br)n2C2OC3COP(=O)(O)O[C@@H]3C2O)c(=O)[nH]1 (stereo partly specified)
inactive: [1] | [2] | [3] | [4] | [6]

CC(C)[C@@H]1CC[C@@H](C)C[C@@H]1P(=O)(c1ccccc1)c1ccccc1
inactive: [1] | [2] | [3] | [7] | [5] | [6]

Cc1nc2c(OCc3ccccc3)cccn2c1CC#N
inactive: [1] | [2] | [3] | [7] | [5] | [6]

Nc1nc2ccc(Cl)cc2c2nc(-c3ccco3)nn12
inactive: [1] | [2] | [3] | [8] | [9]
active: [7] 6.7 µM | [5] 12.6 µM

O=c1oc(Cl)c(Cl)c2ccccc12
inactive: [1] | [2] | [3] | [7] | [6]

CN(C)C(=O)/N=N/C(=O)N(C)C
inactive: [1] | [2] | [4] | [7] | [6]
active: [5] 7.08 µM

NC/C=C\C(=O)O
inactive: [1] | [2] | [4] | [7] | [5] | [6]

C[C@H](O)C(=O)C1=Nc2c(nc(N)[nH]c2=O)NC1
active: [5] 44.7 µM | [6] 23.8 µM
inactive: [1] | [2] | [4] | [7]

COc1cc2c(CCNC(C)=O)c[nH]c2cc1O
active: Furin (Homo sapiens) 27.1 µM
inactive: [1] | [2] | [3] | [5] | [8] | [9]

COc1ccc(-c2ccc(N)[n+](CCCC(=O)O)n2)cc1
inactive: [1] | [2] | [4] | [7] | [5] | [6]

N#C/C(=C\c1ccc(O)c(O)c1)C(=O)NCCc1ccccc1
active: [5] 44.7 µM | [6] 2.38 µM
inactive: [1] | [2] | [4] | [7]

COc1ccc(-c2cc3ncc(C)n3c(Nc3ncccc3C(N)=O)n2)cc1OC
inactive: [1] | [2] | [4] | [7]
active: [6] 26.7 µM

O=C(O)c1ccccc1Nc1ccccc1
inactive: [1] | [2] | [4] | [7]

CCc1ccc2c(-c3cccc(Cl)c3)nc(=O)n(CC)c2n1
active: [7] 2.67 µM | Furin (Homo sapiens) 21.5 µM | [6] 26.7 µM
inactive: [1] | [2] | [4] | [9]

CC(C)(C)c1ccc(/C=C/C(=O)Nc2ccc3c(c2)OCCO3)cc1
inactive: [1] | [2] | [4] | [7] | [6]

NC(=Nc1ccccc1)NC(=O)c1nc(Cl)c(N)nc1N
active: [5] 56.2 µM | [6] 26.7 µM
inactive: [1] | [2] | [4] | [7]

Cc1nc(N=Nc2cc(S(=O)(=O)O)c3cc([N+](=O)[O-])cc(S(=O)(=O)O)c3c2)c(COP(=O)(O)O)c(C=O)c1O
inactive: [1] | [2] | [4] | [7] | Furin (Homo sapiens)
active: [5] 56.2 µM | [6] 26.7 µM

COc1ccccc1N1CCN(CCCCNC(=O)c2ccc3ccccc3c2)CC1
inactive: [1] | [2] | [7]

N#Cc1cc2nc(O)c(O)nc2cc1[N+](=O)[O-]
inactive: [1] | [2] | [4] | [5] | [6]

O=c1onc2cnc3ccccc3n12
inactive: [1] | [2] | [4] | [7]
active: [5] 56.2 µM | [6] 26.7 µM

CC1CCN(CC[C@H]2CCCN2S(=O)(=O)c2cccc(O)c2)CC1
inactive: [1] | [2] | [4] | [7] | [5]

O=C1Cc2c([nH]c3ccc(Br)cc23)-c2ccccc2N1
active: [5] 50.1 µM
inactive: [1] | [2] | [4] | [7] | [6]
